Laboratory results published in the supplement of paper PMC10849652.
About 7,900 targets were measured; listed, in parts, are those with a hit and a random draw of the rest. About 0.6% of all pairs of compound and target were hits. Unmarked numbers belong to inactive results.

Columns and labels:
Experiment in all cases: log2 fold change, soluble protein after heating vs DMSO (PISA); higher = thermal stabilisation; K562 cells, 10 uM, 30 min; active = over 0.2 and 3.5 SD of the protein, either way, in both replicates (recomputed)
erlotinib = compound: C#Cc1cccc(Nc2ncnc3cc(OCCOC)c(OCCOC)cc23)c1 [erlotinib]
In short: (§1)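 K562 cells (2×10^6 cells/mL) were treated with 10 μM compound for 30 min, and aliquots were heated for 3 min over 48°C-58°C. Pooled aliquots were extracted in PBS with 0.5% NP-40 at 4°C, and the supernatant after 21,000xg for 90 min was measured by TMTpro 16plex LC-MS/MS with channel sums equalised. Reported thermal stability, relative to control samples and from duplicates, is a log2 fold change.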

[1] = compound: C/C(=N\NC(=O)C1=CC(=CC=C1)S(=O)(=O)N2CCOCC2)/C3=C(C=CC(=C3)Cl)O
In short: as §1

[2] = compound: C1=CC(=C(C=C1Cl)C2=NC3=NC=CN=C3C(=N2)NC4=CC=NC=C4)F
In short: as §1

[3] = compound: C1=CC(=CC=C1C2=NC3=C(N2)C=C(C=C3)C(=O)N)OC4=CC=C(C=C4)Cl
In short: as §1

[4] = compound: C1=CC2=C(C=CC(=C2)/C=C\3/C(=O)NC(=NCC4=CC=CS4)S3)N=C1
In short: as §1

[5] = compound: C1=CC2=NC=CN=C2C=C1/C=C/3\C(=O)NC(=O)S3
In short: as §1

[6] = compound: C1=CC=C(C=C1)C2=NC(=C(N2)C3=CC=NC=C3)C4=CC(=C(C=C4)Cl)O
In short: as §1

[7] = compound: C1=CC=C2C(=C1)C3=NNC4=CC=CC(=C43)C2=O
In short: as §1

[8] = compound: C1CCN(C1)C(=O)NC2=CC=CC(=C2)NC3=NC=C(C(=N3)NCCC4=CN=CN4)Br
In short: as §1

[9] = compound: C1CN(CCC1(CC2=CC=C(C=C2)Cl)N)C3=NC=NC4=C3C=CN4
In short: as §1

DNTTIP2 (UniProt Q5QJE6)
log2 fold change (erlotinib): -0.111
log2 fold change [1]: -0.186
log2 fold change [2]: -0.242
log2 fold change [3]: 0.038
log2 fold change [4]: 0.005
log2 fold change [5]: -0.043
log2 fold change [6]: -0.069
log2 fold change [7]: -0.269
log2 fold change [8]: -0.004
log2 fold change [9]: -0.111

EEF1AKNMT (UniProt Q8N6R0)
log2 fold change (erlotinib): 0.063
log2 fold change [1]: 0.15
log2 fold change [2]: 0.008
log2 fold change [3]: -0.022
log2 fold change [4]: 0.114
log2 fold change [5]: 0.013
log2 fold change [6]: 0.091
log2 fold change [7]: 0.058
log2 fold change [8]: 0.023
log2 fold change [9]: -0.061

DDOST (UniProt P39656)
Chain of UniProt P39656 (P39656 whole entry, looked up): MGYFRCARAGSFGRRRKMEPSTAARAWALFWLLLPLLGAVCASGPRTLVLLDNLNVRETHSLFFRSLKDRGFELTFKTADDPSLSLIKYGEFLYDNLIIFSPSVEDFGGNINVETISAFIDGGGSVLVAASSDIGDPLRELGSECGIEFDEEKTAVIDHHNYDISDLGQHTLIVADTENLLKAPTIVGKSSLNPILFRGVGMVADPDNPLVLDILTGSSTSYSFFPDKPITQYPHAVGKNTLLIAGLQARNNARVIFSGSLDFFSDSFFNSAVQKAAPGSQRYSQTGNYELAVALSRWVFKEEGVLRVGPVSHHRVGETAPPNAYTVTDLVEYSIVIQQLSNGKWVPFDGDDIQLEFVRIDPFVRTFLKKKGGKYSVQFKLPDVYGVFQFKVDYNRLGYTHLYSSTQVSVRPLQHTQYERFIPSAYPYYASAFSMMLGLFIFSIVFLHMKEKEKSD
log2 fold change (erlotinib): -0.033
log2 fold change [1]: 0.003
log2 fold change [2]: 0.004
log2 fold change [3]: -0.014
log2 fold change [4]: -0.085
log2 fold change [5]: 0.014
log2 fold change [6]: 0.253 (active)
log2 fold change [7]: 0.012
log2 fold change [8]: -0.002
log2 fold change [9]: -0.003

DCAF6 isoform 3 (UniProt Q58WW2)
log2 fold change (erlotinib): 0.035
log2 fold change [1]: 0
log2 fold change [2]: 0.035
log2 fold change [3]: 0.014
log2 fold change [4]: 0.007
log2 fold change [5]: 0.045
log2 fold change [6]: 0.008
log2 fold change [7]: -0.036
log2 fold change [8]: 0.042
log2 fold change [9]: 0.055

DOCK8 (UniProt Q8NF50)
log2 fold change (erlotinib): 0.259
log2 fold change [1]: 0.001
log2 fold change [2]: 0.182
log2 fold change [3]: 0.04
log2 fold change [4]: -0.092
log2 fold change [5]: -0.021
log2 fold change [6]: -0.046
log2 fold change [7]: 0.059
log2 fold change [8]: -0.076
log2 fold change [9]: -0.071

EEA1 (UniProt Q15075)
log2 fold change (erlotinib): 0
log2 fold change [1]: -0.016
log2 fold change [2]: 0.046
log2 fold change [3]: 0.003
log2 fold change [4]: 0.01
log2 fold change [5]: 0.046
log2 fold change [6]: -0.046
log2 fold change [7]: -0.031
log2 fold change [8]: 0.009
log2 fold change [9]: 0.05

DCTPP1 (UniProt Q9H773)
Chain of UniProt Q9H773 (Q9H773 whole entry, looked up): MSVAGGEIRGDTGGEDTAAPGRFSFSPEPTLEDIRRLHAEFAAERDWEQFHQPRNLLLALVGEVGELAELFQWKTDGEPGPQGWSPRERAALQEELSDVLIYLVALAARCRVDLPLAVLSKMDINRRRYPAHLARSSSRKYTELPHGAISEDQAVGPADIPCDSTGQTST
log2 fold change (erlotinib): 0.01
log2 fold change [1]: -0.07
log2 fold change [2]: 0.14
log2 fold change [3]: -0.039
log2 fold change [4]: -0.073
log2 fold change [5]: 0.035
log2 fold change [6]: 0.194
log2 fold change [7]: 0.012
log2 fold change [8]: -0.021
log2 fold change [9]: -0.054

DHX40 (UniProt Q8IX18)
Chain of UniProt Q8IX18 (Q8IX18 whole entry, looked up): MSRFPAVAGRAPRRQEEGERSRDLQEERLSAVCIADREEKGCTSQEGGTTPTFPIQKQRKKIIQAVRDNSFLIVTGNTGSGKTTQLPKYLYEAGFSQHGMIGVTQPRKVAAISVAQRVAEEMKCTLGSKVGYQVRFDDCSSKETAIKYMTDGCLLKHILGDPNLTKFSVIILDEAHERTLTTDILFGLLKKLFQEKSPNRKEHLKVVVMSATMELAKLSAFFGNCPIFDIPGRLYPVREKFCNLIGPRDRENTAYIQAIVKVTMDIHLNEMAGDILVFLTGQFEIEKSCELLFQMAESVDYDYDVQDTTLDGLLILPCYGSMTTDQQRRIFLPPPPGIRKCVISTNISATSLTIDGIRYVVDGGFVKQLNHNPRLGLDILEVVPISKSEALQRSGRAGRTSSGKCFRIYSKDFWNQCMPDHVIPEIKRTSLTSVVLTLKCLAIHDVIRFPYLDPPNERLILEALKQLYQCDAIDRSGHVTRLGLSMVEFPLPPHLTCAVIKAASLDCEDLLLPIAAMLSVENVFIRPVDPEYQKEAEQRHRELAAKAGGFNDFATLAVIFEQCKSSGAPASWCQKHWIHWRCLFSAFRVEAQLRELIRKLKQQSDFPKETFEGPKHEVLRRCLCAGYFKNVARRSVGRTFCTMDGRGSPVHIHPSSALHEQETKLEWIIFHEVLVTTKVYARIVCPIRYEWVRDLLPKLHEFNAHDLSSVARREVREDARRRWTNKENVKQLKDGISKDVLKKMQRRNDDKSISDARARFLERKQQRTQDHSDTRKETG
log2 fold change (erlotinib): 0.019
log2 fold change [1]: 0.05
log2 fold change [2]: -0.008
log2 fold change [3]: 0.071
log2 fold change [4]: 0.044
log2 fold change [5]: 0.092
log2 fold change [6]: -0.046
log2 fold change [7]: -0.034
log2 fold change [8]: -0.071
log2 fold change [9]: -0.038

DMXL1 (UniProt Q9Y485)
log2 fold change (erlotinib): 0.059
log2 fold change [1]: 0.071
log2 fold change [2]: -0.006
log2 fold change [3]: 0.006
log2 fold change [4]: 0.068
log2 fold change [5]: -0.001
log2 fold change [6]: 0.024
log2 fold change [7]: -0.02
log2 fold change [8]: 0.019
log2 fold change [9]: 0.034

DDX11 (UniProt Q96FC9)
Chain of UniProt Q96FC9 (Q96FC9 whole entry, looked up): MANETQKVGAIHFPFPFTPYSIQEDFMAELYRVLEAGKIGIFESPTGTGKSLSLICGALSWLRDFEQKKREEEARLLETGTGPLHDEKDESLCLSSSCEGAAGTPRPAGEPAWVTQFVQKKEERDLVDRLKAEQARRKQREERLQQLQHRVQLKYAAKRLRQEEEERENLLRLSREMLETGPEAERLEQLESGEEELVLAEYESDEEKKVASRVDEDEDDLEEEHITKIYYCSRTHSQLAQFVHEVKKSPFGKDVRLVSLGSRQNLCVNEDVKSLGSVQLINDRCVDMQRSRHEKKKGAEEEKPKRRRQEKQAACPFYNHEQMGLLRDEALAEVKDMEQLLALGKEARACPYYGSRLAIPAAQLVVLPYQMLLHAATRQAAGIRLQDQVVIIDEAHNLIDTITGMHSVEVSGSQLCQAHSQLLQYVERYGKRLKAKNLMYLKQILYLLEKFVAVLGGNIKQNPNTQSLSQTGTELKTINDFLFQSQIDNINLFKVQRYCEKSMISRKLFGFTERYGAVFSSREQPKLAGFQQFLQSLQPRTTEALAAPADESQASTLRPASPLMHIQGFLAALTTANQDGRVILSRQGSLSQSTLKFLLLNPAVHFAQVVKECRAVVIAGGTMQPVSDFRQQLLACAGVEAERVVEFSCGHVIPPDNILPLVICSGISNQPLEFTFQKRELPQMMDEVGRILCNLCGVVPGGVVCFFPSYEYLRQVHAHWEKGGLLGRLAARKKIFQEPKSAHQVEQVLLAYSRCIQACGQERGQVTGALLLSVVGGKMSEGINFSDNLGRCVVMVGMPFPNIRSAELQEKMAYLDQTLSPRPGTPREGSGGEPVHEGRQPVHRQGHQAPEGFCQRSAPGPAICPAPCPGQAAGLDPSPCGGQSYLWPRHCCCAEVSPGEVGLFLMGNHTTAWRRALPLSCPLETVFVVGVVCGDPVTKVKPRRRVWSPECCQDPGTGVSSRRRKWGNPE
log2 fold change (erlotinib): 0.019
log2 fold change [1]: -0.041
log2 fold change [2]: 0.087
log2 fold change [3]: 0.005
log2 fold change [4]: 0.029
log2 fold change [5]: 0.034
log2 fold change [6]: 0.215
log2 fold change [7]: -0.027
log2 fold change [8]: 0.032
log2 fold change [9]: 0.072

ETNK1 (UniProt Q9HBU6)
log2 fold change (erlotinib): 0.004
log2 fold change [1]: 0.128
log2 fold change [2]: 0.244
log2 fold change [3]: -0.001
log2 fold change [4]: -0.126
log2 fold change [5]: 0.035
log2 fold change [6]: 0.037
log2 fold change [7]: 0.028
log2 fold change [8]: -0.033
log2 fold change [9]: -0.119

EGLN1 (UniProt Q9GZT9)
Chain of UniProt Q9GZT9 (Q9GZT9 whole entry, looked up): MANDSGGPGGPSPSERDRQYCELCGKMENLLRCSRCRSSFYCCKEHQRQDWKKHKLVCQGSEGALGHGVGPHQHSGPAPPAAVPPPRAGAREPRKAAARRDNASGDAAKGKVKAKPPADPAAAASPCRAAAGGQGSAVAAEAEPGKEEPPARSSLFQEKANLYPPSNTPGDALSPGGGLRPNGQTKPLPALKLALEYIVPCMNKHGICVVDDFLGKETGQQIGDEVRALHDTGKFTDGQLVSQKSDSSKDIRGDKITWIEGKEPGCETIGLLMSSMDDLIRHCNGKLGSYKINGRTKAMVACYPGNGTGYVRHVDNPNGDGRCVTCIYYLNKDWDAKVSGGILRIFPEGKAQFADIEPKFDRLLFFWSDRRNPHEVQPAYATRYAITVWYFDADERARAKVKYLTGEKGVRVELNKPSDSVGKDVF
log2 fold change (erlotinib): 0.035
log2 fold change [1]: -0.355 (active)
log2 fold change [2]: 0.075
log2 fold change [3]: -0.035
log2 fold change [4]: 0.043
log2 fold change [5]: -0.08
log2 fold change [6]: 0.021
log2 fold change [7]: -0.02
log2 fold change [8]: 0.01
log2 fold change [9]: -0.003

EXOC8 (UniProt Q8IYI6)
log2 fold change (erlotinib): 0.048
log2 fold change [1]: 0.144
log2 fold change [2]: -0.042
log2 fold change [3]: -0.056
log2 fold change [4]: 0.05
log2 fold change [5]: 0.017
log2 fold change [6]: -0.012
log2 fold change [7]: 0.001
log2 fold change [8]: -0.053
log2 fold change [9]: -0.054

DPP8 (UniProt Q6V1X1)
log2 fold change (erlotinib): 0.093
log2 fold change [1]: 0.088
log2 fold change [2]: 0.067
log2 fold change [3]: 0
log2 fold change [4]: 0.134
log2 fold change [5]: 0.018
log2 fold change [6]: -0.067
log2 fold change [7]: -0.011
log2 fold change [8]: -0.003
log2 fold change [9]: 0.008

DNAJC7 (UniProt Q99615)
log2 fold change (erlotinib): 0.02
log2 fold change [1]: 0.065
log2 fold change [2]: 0.061
log2 fold change [3]: -0.002
log2 fold change [4]: 0.014
log2 fold change [5]: 0.024
log2 fold change [6]: 0.013
log2 fold change [7]: 0.023
log2 fold change [8]: 0.005
log2 fold change [9]: -0.043

DLD (UniProt P09622)
log2 fold change (erlotinib): 0.001
log2 fold change [1]: -0.018
log2 fold change [2]: 0.044
log2 fold change [3]: -0.083
log2 fold change [4]: -0.007
log2 fold change [5]: -0.018
log2 fold change [6]: 0.032
log2 fold change [7]: -0.018
log2 fold change [8]: 0.031
log2 fold change [9]: 0.054

DHRS3 (UniProt O75911)
log2 fold change (erlotinib): 0.116
log2 fold change [1]: 0.041
log2 fold change [2]: 0.11
log2 fold change [3]: 0.018
log2 fold change [4]: 0.155
log2 fold change [5]: -0.037
log2 fold change [6]: 0.024
log2 fold change [7]: 0.074
log2 fold change [8]: 0.005
log2 fold change [9]: 0.191

DNAH11 (UniProt Q96DT5)
log2 fold change (erlotinib): -0.252
log2 fold change [1]: -0.237
log2 fold change [2]: 0.001
log2 fold change [3]: 0.085
log2 fold change [4]: 0.012
log2 fold change [5]: -0.023
log2 fold change [6]: -0.28
log2 fold change [7]: -0.001
log2 fold change [8]: 0.125
log2 fold change [9]: 0.119

F5 (UniProt P12259)
log2 fold change (erlotinib): -0.122
log2 fold change [1]: 0
log2 fold change [2]: -0.002
log2 fold change [3]: 0.061
log2 fold change [4]: -0.096
log2 fold change [5]: -0.054
log2 fold change [6]: -0.018
log2 fold change [7]: -0.064
log2 fold change [8]: 0
log2 fold change [9]: 0.052

EVC2 (UniProt Q86UK5)
log2 fold change (erlotinib): -0.01
log2 fold change [1]: -0.044
log2 fold change [2]: -0.013
log2 fold change [3]: -0.035
log2 fold change [4]: -0.069
log2 fold change [5]: -0.019
log2 fold change [6]: -0.002
log2 fold change [7]: 0.061
log2 fold change [8]: -0.042
log2 fold change [9]: -0.117

ERCC2 (UniProt P18074)
Chain of UniProt P18074 (P18074 whole entry, looked up): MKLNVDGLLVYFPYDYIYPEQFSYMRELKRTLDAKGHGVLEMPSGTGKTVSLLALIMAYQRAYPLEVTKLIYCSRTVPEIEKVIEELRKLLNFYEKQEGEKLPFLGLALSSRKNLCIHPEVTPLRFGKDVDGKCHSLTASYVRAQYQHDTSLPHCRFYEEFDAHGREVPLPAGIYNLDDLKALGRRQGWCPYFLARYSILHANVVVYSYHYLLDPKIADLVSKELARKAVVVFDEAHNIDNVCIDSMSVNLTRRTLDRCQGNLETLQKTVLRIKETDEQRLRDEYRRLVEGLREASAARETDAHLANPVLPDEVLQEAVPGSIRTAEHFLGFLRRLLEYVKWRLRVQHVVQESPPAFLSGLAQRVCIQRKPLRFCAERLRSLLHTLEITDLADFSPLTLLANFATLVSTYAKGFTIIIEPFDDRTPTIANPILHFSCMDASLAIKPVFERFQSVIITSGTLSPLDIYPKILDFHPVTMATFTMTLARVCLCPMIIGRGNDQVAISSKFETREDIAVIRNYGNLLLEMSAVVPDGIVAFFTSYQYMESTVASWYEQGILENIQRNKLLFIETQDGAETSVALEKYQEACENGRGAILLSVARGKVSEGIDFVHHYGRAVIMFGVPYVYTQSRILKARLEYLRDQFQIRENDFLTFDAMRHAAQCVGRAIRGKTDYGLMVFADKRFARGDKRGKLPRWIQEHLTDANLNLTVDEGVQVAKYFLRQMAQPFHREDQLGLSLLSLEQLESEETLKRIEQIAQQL
log2 fold change (erlotinib): 0.04
log2 fold change [1]: 0.049
log2 fold change [2]: 0.2
log2 fold change [3]: 0.033
log2 fold change [4]: 0.041
log2 fold change [5]: -0.051
log2 fold change [6]: 0.014
log2 fold change [7]: -0.054
log2 fold change [8]: -0.005
log2 fold change [9]: 0.036

CWC27 (UniProt Q6UX04)
Chain of UniProt Q6UX04 (Q6UX04 whole entry, looked up): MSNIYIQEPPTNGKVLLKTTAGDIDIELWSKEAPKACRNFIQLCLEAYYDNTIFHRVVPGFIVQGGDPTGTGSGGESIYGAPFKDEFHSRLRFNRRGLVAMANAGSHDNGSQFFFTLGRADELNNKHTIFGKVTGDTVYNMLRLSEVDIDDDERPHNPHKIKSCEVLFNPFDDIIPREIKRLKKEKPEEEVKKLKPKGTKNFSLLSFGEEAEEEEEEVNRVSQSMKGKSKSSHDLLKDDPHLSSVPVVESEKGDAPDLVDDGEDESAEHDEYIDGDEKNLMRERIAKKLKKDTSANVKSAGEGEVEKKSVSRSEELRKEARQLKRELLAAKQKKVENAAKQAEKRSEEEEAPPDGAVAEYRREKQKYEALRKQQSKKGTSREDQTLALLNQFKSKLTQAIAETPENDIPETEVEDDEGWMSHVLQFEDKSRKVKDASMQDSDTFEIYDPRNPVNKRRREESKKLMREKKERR
log2 fold change (erlotinib): 0.084
log2 fold change [1]: -0.023
log2 fold change [2]: 0.055
log2 fold change [3]: -0.049
log2 fold change [4]: 0.021
log2 fold change [5]: 0.02
log2 fold change [6]: 0.041
log2 fold change [7]: -0.102
log2 fold change [8]: -0.086
log2 fold change [9]: -0.053

EIF4G1 isoform 8 (UniProt Q04637)
log2 fold change (erlotinib): -0.092
log2 fold change [1]: 0.128
log2 fold change [2]: -0.065
log2 fold change [3]: 0.011
log2 fold change [4]: -0.036
log2 fold change [5]: -0.089
log2 fold change [6]: -0.099
log2 fold change [7]: -0.246
log2 fold change [8]: -0.197
log2 fold change [9]: -0.28

DIP2A (UniProt Q14689)
log2 fold change (erlotinib): -0.002
log2 fold change [1]: 0.07
log2 fold change [2]: 0.055
log2 fold change [3]: 0.103
log2 fold change [4]: -0.145
log2 fold change [5]: 0.076
log2 fold change [6]: 0.037
log2 fold change [7]: 0.043
log2 fold change [8]: 0.03
log2 fold change [9]: 0.053

DFFB (UniProt O76075)
Chain of UniProt O76075 (O76075 whole entry, looked up): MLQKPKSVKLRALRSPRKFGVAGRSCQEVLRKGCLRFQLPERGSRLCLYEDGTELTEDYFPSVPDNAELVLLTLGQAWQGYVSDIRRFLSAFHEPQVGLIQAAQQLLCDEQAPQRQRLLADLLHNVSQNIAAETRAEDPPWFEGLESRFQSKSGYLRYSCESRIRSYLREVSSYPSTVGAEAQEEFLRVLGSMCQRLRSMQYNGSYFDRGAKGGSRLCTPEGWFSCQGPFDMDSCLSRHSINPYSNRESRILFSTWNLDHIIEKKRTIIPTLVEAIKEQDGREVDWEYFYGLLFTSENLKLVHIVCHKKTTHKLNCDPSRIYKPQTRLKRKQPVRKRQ
log2 fold change (erlotinib): -0.015
log2 fold change [1]: 0.103
log2 fold change [2]: 0.022
log2 fold change [3]: 0.035
log2 fold change [4]: 0.101
log2 fold change [5]: 0.016
log2 fold change [6]: 0.037
log2 fold change [7]: -0.005
log2 fold change [8]: -0.305 (active)
log2 fold change [9]: -0.039

DUS3L (UniProt Q96G46)
Chain of UniProt Q96G46 (Q96G46 whole entry, looked up): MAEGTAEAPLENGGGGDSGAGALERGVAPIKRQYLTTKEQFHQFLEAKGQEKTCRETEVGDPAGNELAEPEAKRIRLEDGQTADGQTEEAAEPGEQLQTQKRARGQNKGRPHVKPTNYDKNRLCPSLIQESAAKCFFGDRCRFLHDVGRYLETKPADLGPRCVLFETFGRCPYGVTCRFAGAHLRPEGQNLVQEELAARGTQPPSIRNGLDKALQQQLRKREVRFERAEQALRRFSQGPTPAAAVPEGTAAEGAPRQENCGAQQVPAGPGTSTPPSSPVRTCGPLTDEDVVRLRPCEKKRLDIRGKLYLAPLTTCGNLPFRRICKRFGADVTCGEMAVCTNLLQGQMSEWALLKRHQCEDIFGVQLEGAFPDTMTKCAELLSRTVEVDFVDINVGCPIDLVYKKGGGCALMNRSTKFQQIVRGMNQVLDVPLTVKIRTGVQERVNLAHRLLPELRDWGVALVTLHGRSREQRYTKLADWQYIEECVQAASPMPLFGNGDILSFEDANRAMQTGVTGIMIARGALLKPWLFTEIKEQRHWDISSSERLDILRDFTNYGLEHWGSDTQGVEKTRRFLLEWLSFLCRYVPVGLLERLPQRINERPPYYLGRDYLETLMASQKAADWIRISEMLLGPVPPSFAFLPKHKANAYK
log2 fold change (erlotinib): -0.073
log2 fold change [1]: 0.025
log2 fold change [2]: 0.118
log2 fold change [3]: 0.059
log2 fold change [4]: 0.016
log2 fold change [5]: 0.037
log2 fold change [6]: 0.042
log2 fold change [7]: -0.001
log2 fold change [8]: -0.043
log2 fold change [9]: 0.078

EIF4E2 (UniProt O60573)
log2 fold change (erlotinib): 0.013
log2 fold change [1]: 0.056
log2 fold change [2]: -0.026
log2 fold change [3]: -0.045
log2 fold change [4]: -0.007
log2 fold change [5]: -0.054
log2 fold change [6]: -0.111
log2 fold change [7]: -0.009
log2 fold change [8]: -0.032
log2 fold change [9]: -0.008

DBNL isoform 3 (UniProt Q9UJU6)
log2 fold change (erlotinib): 0.06
log2 fold change [1]: 0.024
log2 fold change [2]: 0.034
log2 fold change [3]: -0.063
log2 fold change [4]: -0.012
log2 fold change [5]: 0.146
log2 fold change [6]: -0.008
log2 fold change [7]: -0.004
log2 fold change [8]: -0.084
log2 fold change [9]: -0.066

EED, A0A5F9ZI63
log2 fold change (erlotinib): 0.056
log2 fold change [1]: 0.049
log2 fold change [2]: -0.04
log2 fold change [3]: 0.028
log2 fold change [4]: -0.1
log2 fold change [5]: 0.05
log2 fold change [6]: -0.036
log2 fold change [7]: -0.033
log2 fold change [8]: 0.032
log2 fold change [9]: 0.012

FAM3A (UniProt P98173)
log2 fold change (erlotinib): -0.064
log2 fold change [1]: 0.118
log2 fold change [2]: -0.067
log2 fold change [3]: 0.029
log2 fold change [4]: 0.059
log2 fold change [5]: 0.082
log2 fold change [6]: 0.083
log2 fold change [7]: -0.05
log2 fold change [8]: -0.044
log2 fold change [9]: 0.059
